# Laboratory results published in ChEMBL document CHEMBL3988442, “University of Dundee, Small-Polar-MMV Screening Library” (2021).
# The campaign covered roughly 48,000 compounds. About 13,000 (27%) showed an effect of 50% or more. The list shows a part of the results.
# System: Wolbachia pipientis
# Experiment: Anti-Wolbachia Cell-Based Screen
# Type: functional
# Set-up: scale not given: in the data most compounds retested in dose-response had high values
# Conditions: 5 µM
row,Structure (SMILES),Percent Effect
1,O=C(Nc1cnccn1)[C@H]1CC[C@@H]2[C@@H](CCN2Cc2ccoc2)O1.O=C(O)C(F)(F)F,111.7%
2,COC(=O)CC1CCN(C(=O)c2ccc(C)cc2)CC1,100%
3,Cc1cnc2n1CCN(C)C21CCN(CC2CC2)CC1.O=C(O)C(F)(F)F.O=C(O)C(F)(F)F.O=C(O)C(F)(F)F,2.342%
4,CCN(CC1CCOC1)C(=O)c1ccc(COc2ccccc2C#N)o1 (stereo not drawn),0.9785%
5,CC(=O)N1CCCC1c1ccc(-c2c(C)noc2C)cn1 (stereo not drawn),-2.111%
6,CCN(Cc1noc(CC(C)C)n1)Cc1ccccc1C,1.611%
7,Nc1nc(CCC(=O)N2CCOC(CC3CCCCC3)C2)cs1 (stereo not drawn),-4.495%
8,COCC1CC2(CCN(C(=O)c3ccc(F)cc3C)CC2)CO1 (stereo not drawn),14.78%
9,COCC(=O)N1Cc2cnc(Cc3ccc(OC)cc3)nc2C1,-9.911%
10,CN(C)c1ccc(C(=O)NCC2(O)CCOCC2)cc1,-16.02%
11,Cc1ccc(NCc2ccc(C#N)cc2)c(CN(C)C)c1,-4.346%
12,CN(C)C(=O)N1CCC(C2C(=O)Nc3ccccc32)CC1 (stereo not drawn),-38.16%
13,Cc1ccc(-c2nc(C(=O)N(C)CC(=O)N(C)C)cs2)c(C)c1,-25.77%
14,CC(C)=CCCC(C)CN1CCC(n2cc(C(C)(C)O)nn2)CC1 (stereo not drawn),-10.5%
15,COc1cc(NC(=O)c2cscn2)ncn1,-4.682%
16,Cc1c(C(=O)N(CCN(C)C)Cc2ccccn2)oc2ccccc12,-10.28%
17,CCCc1nnc(NC(=O)N2CCCC2c2ccncc2)s1 (stereo not drawn),3.484%
18,COc1ccc(-c2noc(Cn3cnc(C)c3)n2)c(OC)c1OC,10.58%
19,CCn1c(C(=O)N2CCN(CC(C)O)CC2)cc2ccccc21 (stereo not drawn),-3.08%
20,CC(C)n1cc(CN2CCCN(C(=O)C3(C)CCOCC3)CC2)cn1,-0.3166%
21,CC(=O)N(Cc1noc(C2CC2)n1)C1CCN(Cc2cccnc2)C1 (stereo not drawn),56.34%
22,CCn1ncnc1C1CC(=O)NCc2nc(N3CCCC3)sc21 (stereo not drawn),88.25%

row,Structure (SMILES),Percent Effect
1,CN1CCC(c2ncc3c(n2)CCN(C(=O)CC2C=CCC2)C3)CC1 (stereo not drawn),-2.125%
2,Cc1cnn(CC2CN(c3ccc(C#N)cn3)CCO2)c1 (stereo not drawn),117.6%
3,CC1CCN(S(=O)(=O)NC2CCCCNC2=O)CC1 (stereo not drawn),36.47%
4,Cc1cc(C)c(CNC(=O)N2CCC(N3CCCC3)CC2)c(=O)[nH]1,3.168%
5,N#Cc1ccccc1N1CCN(C(=O)NCC(=O)N2CCCC2)CC1,-1.371%
6,Cc1nc(N(C)CCCc2nccn2C)c2nc(C)oc2n1,-2.669%
7,Cc1cc(C)n(C2CN(CC(O)c3ccc4c(c3)OCO4)C2)n1 (stereo not drawn),-2.648%
8,O=C(NCc1cnc2n1CCN(Cc1nccs1)C2)c1ccno1.O=C(O)C(F)(F)F,-12.49%
9,CCCOc1cccc(NC(=O)NC2CCc3nc(C)nn3C2)c1 (stereo not drawn),-22.59%
10,CN1CC(Nc2ccc(Br)cc2C#N)CCC1=O (stereo not drawn),-7.586%
11,Cc1noc(C)c1C(=O)N1CC[C@H]2C[C@@H](c3nccs3)O[C@@H]2C1,-4.112%
12,Cc1cnc(CN(C)C2CCN(Cc3nnc(C4CC4)o3)C2)o1 (stereo not drawn),131.1%
13,Cc1c(C2CCCN(C(=O)c3ccn(C)n3)C2)n2c(nc1=O)CCC2 (stereo not drawn),88.69%
14,CN(C)c1ncnc2c1CCN(S(=O)(=O)c1cccc3nsnc13)C2,10.74%
15,CC1(C)CN(Cc2nnc(-c3cccnc3)o2)CC[C@]1(C)O,-0.3969%
16,O=C(C1CCCOC1)N1CCc2ccc(F)cc21 (stereo not drawn),-7.553%
17,CC(C)n1nc(CN2CCOCC2)c2c1CN(C(=O)c1ccno1)C2.O=C(O)C(F)(F)F,102.9%
18,O=C(c1ccnn1-c1ccc2ccccn12)N1CCCC1,84.68%
19,CS(=O)(=O)NCCCN1CCCC1c1ccccc1 (stereo not drawn),-6.695%
20,O=C1CCCN1Cc1nnn2c1CN(c1ncccn1)CCC2,-7.828%
21,OC1CCN(C2CCN(c3ccc(Cn4ccnc4)cn3)CC2)CC1,89.01%
22,CC(C)c1ncncc1C(=O)N1CCN(Cc2cccnc2)CC1,115.2%

row,Structure (SMILES),Percent Effect
1,COc1cc(OC)cc(-c2cc(CN)nc3ccnn23)c1.Cl,104.2%
2,Cc1ccsc1C(=O)N1CCCn2c(nc(CN(C)C)cc2=O)C1.O=C(O)C(F)(F)F,-10.18%
3,O=C(O)C(F)(F)F.O=C1CO[C@@H]2CN(Cc3cccs3)C[C@H]2N1CC1CC1,3.643%
4,Cc1nc(-c2c(-c3ccccc3)ncn2CCCN2CCOCC2)c[nH]1,-4.456%
5,c1ccc(CCN2CCN(c3ccc4nncn4n3)CC2)cc1,80.05%
6,CCN(Cc1ccoc1)C(C(N)=O)c1ccc(C#N)cc1 (stereo not drawn),0.4454%
7,O=C(NC1(c2cccc(F)c2)CCOCC1)c1cc[nH]n1,-5.45%
8,CCCc1cc(C(=O)N(C)Cc2cnn(-c3cccc(OC)c3)c2)[nH]n1,1.853%
9,Cc1nc(C)n(CC2CCCN(CCCS(=O)(=O)N(C)C)C2)n1 (stereo not drawn),-11.1%
10,FC(F)(F)CCc1ccnc(N2CCN(Cc3ccncc3)CC2)n1,-2.758%
11,CCC[C@@H]1CN(Cc2ccc(C(F)(F)F)nc2)C[C@H]1NS(C)(=O)=O,-0.637%
12,Cc1cccc(CN2CCN(c3nc(CO)cs3)CC2)c1,-5.528%
13,C[C@H](c1ccc(F)cc1)n1c(C2CCN(C)CC2)n[nH]c1=O,-149.6%
14,COc1c(C)cnc(CN(C)C(=O)c2ccccc2O)c1C,-2.97%
15,CN(C)CCCC(=O)N1C[C@H]2CC[C@@H]1CN(Cc1ccccc1)C2,-3.863%
16,Cc1nn(C)cc1S(=O)(=O)N[C@@H]1CCC[C@@H](N2CCCC2)[C@@H]1O,95.33%
17,CNC(=O)C1CCCCN1C(=O)c1sc(-c2ccc(C)o2)nc1C (stereo not drawn),8.745%
18,CCOc1ccccc1N1CCN(c2nnc(C)o2)CC1,100.3%
19,NCCC(=O)N1CCC2(CC1)CN(C(=O)Cc1ccc(Cl)cc1)CCO2,115.1%
20,CCN1C(=O)CCCC12CCCN(C(=O)c1ccncc1F)C2.O=C(O)C(F)(F)F (stereo not drawn),112.1%
21,CC(C)c1nc(C(=O)N2C[C@H]3CC[C@@H]2CN(C2CCOCC2)C3)cs1,-6.079%
22,CC(C)C(C(=O)N1CCCN(Cc2cnn(C)c2)CC1)n1cncn1 (stereo not drawn),-6.037%

row,Structure (SMILES),Percent Effect
1,CC(C)Oc1cccc(C(=O)C2CCCN(C(=O)c3cncs3)C2)c1 (stereo not drawn),11.61%
2,NC(=O)C(NC(=O)c1cc(Cl)c[nH]1)c1ccccc1 (stereo not drawn),10.72%
3,N#Cc1ccccc1N1CCN(CCC(=O)N2CCOCC2)CC1,8.66%
4,O[C@@H]1C[C@H]2CN(Cc3ccsc3)[C@@H](Cc3ccccc3)CN2C1,108.5%
5,COc1ccc(CN(Cc2cncn2C)CC2CCCO2)cc1.O=C(O)CC(O)(CC(=O)O)C(=O)O (stereo not drawn),108.8%
6,Cc1nc(C)n(CC2CN(Cc3nc4ccccc4s3)CCO2)n1 (stereo not drawn),214.4%
7,CN(C)CC(=O)N1Cc2nc(C(=O)NCc3ccccc3)oc2C1,4.563%
8,O=C(c1ccccc1)C1CCN(Cc2cc3c(cc2O)CCC3)CC1,-3.001%
9,N#Cc1cc2c(=O)n(CC(O)C(F)(F)F)ccc2[nH]c1=O (stereo not drawn),-28.05%
10,O=C1OCCN1CCSc1nnnn1C1CCOCC1,4.471%
11,CCN(Cc1cc(Cl)ccc1OC)Cc1cc(C)nn1C,-10.03%
12,Cc1cc(C(=O)N(C)CC(F)(F)C(F)(F)F)ccc1-n1cncn1,-4.765%
13,CCc1nc2ccccc2c(=O)n1CC1(O)CCNCC1.Cl,113.9%
14,CC(CNC(=O)C1(c2ccc(F)cc2)CC1)CN1CCCC1=O (stereo not drawn),-3.318%
15,CCCn1cc(C(=O)N2CCOC(c3nc(-c4cccs4)no3)C2)cn1 (stereo not drawn),93.77%
16,Cc1nc(C)n(C2CCCN(C(=O)c3ccc(NC4CC4)nc3)C2)n1 (stereo not drawn),0.453%
17,Cc1cnc(C(=O)N2C[C@H](N3CCOCC3)[C@@H]3OCCC[C@@H]32)cn1,115.1%
18,COc1cc(C(=O)NS(=O)(=O)c2cccc(C#N)c2)cc(OC)c1Br,100.1%
19,COC(=O)c1ccc(N2CCC(C(O)c3ccccc3)CC2)nn1 (stereo not drawn),-10.77%
20,Cc1cnn(CCC(=O)NCc2ccc(N(C)C)c(C)c2)c1,4.786%
21,CC(C)CN1C(=O)CO[C@@H]2CN(C(=O)CC(F)(F)F)C[C@H]21,-4.787%
22,Cc1noc(C)c1C(=O)NCC(O)c1ccc(F)cc1F (stereo not drawn),3.33%

row,Structure (SMILES),Percent Effect
1,CCN(Cc1cccc(C(=O)Nc2cn(C)nn2)c1)[C@H]1COC[C@@H]1O,20.02%
2,O=C(N[C@@H]1CCN(c2nc3ccccc3o2)C[C@H]1O)c1cnccn1,6.046%
3,COc1cc(C)c(C)cc1S(=O)(=O)NCC(O)c1cccn1C (stereo not drawn),-4.325%
4,Cc1ccc(S(=O)(=O)NC(=O)COc2ccc(CC#N)cc2)s1,-2.544%
5,Cc1cc(CN(C2CC2)C(C)C(C)C)on1 (stereo not drawn),26.3%
6,COCCN1C(=O)CC[C@@H]2[C@H]1CCN2S(=O)(=O)c1cccs1,103.5%
7,CCC(=O)N1CCC2(COCc3cnc(NCc4ccco4)nc32)C1 (stereo not drawn),102.3%
8,CC(=O)c1ccc(NC(=O)c2ccc3c(c2)C2(CCCCC2)CN3)cc1.O=C(O)C(F)(F)F,13.81%
9,CC(C)CNC(=O)c1cc2c(s1)CCN2S(C)(=O)=O,101.5%
10,O=C(Nc1nccs1)N(CCO)Cc1ccsc1,-2.808%
11,CCOC[C@]12COC[C@H]1CN(Cc1ccc3c(c1)OCO3)C2.O=C(O)C(F)(F)F,94.03%
12,Cc1cc(Cl)ccc1C(=O)N[C@H]1CN(S(C)(=O)=O)C[C@@H]1C1CC1,11.67%
13,CCCN1CCN(C(=O)c2cnccn2)[C@H]2CS(=O)(=O)C[C@H]21,-1.357%
14,OC1(CNCCc2nc(Cc3ccccc3)no2)CNCCOC1 (stereo not drawn),14.79%
15,O=S(=O)(NCCn1ccc(-c2cccs2)n1)C1CC1,1.599%
16,O=C(c1cc(F)ccc1F)C1CCN(C(=O)c2ccccn2)CC1,7.01%
17,CNC(=O)[C@H]1C[C@@H]2CN(C(=O)c3ccccn3)C[C@@H]2N1S(C)(=O)=O.O=C(O)C(F)(F)F,96.47%
18,O=C1CC(c2ccncc2)c2c(c(C(=O)O)cn2-c2ccc(F)cc2)N1 (stereo not drawn),5.752%
19,Cn1cccc1C(=O)N1CCO[C@H]2[C@H](OCc3cccnc3)CC[C@@H]21.O=C(O)C(F)(F)F,-1.301%
20,O=C(NCC1CCOC1)N1CCN(c2ncccn2)CC1 (stereo not drawn),14.21%
